Results taken from PubChem BioAssay (NCATS).
Inconclusive results are not listed. Calls of active or inactive are those of the source. The call rests on the fitted dose curve; in most records, active means well fitted inhibition curve with a large enough effect; inconclusive means small, poorly fitted or top-dose-only effect; inactive means no such curve, though single readings can be large or run the other way.

Target: N-terminal Xaa-Pro-Lys N-methyltransferase 1 (Homo sapiens) (UniProt Q9BV86)
Test: qHTS Assay for Inhibitors of N-terminal methyltransferase 1 (NTMT1): LOPAC validation of the NTMT1 SAHH-coupled ThioGlo3 Assay (AID 1347143);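 further: SAH from peptide methylation measured as thiol fluorescence via SAHH coupling and ThioGlo3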; on activity change, negative = inhibition: on the % scale 0 is the no-effect control and ±100 the full control effect
Conditions: recombinant NTMT1, SAHH-coupled ThioGlo3 fluorescence; series mostly up to 114 µM; activity change, negative = inhibition: at the top concentration
Outline: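 NTMT1 125nM + cpds (various conc.), 1 min RT; add SAM 100uM/SAHH 10uM/ThioGlo3 15uM (addition mix). SAHH-coupled thiol detection, Ex340/Em450, t0 and 30 min RT; signal normalized to background. LOPAC 1280-cpd pilot.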
Further: nearly all actives have a fitted effect of over 70% in size.
Potency means the concentration at half of the fitted maximal effect.

N-terminal Xaa-Pro-Lys N-methyltransferase 1 (Homo sapiens), sequence (Q9BV86 whole entry, looked up): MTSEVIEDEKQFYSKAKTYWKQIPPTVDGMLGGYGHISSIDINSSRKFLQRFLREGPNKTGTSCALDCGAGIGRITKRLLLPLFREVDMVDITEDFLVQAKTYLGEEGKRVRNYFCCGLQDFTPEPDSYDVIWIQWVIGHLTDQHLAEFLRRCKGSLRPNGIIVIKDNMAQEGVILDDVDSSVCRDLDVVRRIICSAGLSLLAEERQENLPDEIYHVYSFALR

Row | SMILES | Potency | activity change, negative = inhibition
1 | Oc1ccc(C2CNCc3sccc32)cc1O (stereo not given) | 35.5 µM (active) | 
2 | OCC1O[C@H](O)C(Cl)C(O)C1O (stereo not given in full) |  | -10.4% (inactive)
3 | CCCCCCCCCCCCCCCC(=O)OC(CC(=O)O)C[N+](C)(C)C (stereo not given) |  | -24.6% (inactive)
4 | O=C(O)CNC(=O)C(CS)Cc1ccccc1 (stereo not given) |  | 2270% (inactive)
5 | O=C1NC(=O)/C(=C/c2ccc(-c3ccc(F)cc3O)o2)S1 | 44.7 µM (active) | 
6 | Cc1ccc(S(=O)(=O)/C=C/C#N)cc1 | 5.62 µM (active) | 
7 | O=C1NC(=O)c2c1c(-c1ccccc1)cc1[nH]c3ccc(O)cc3c21 | 50.1 µM (active) | 
8 | NC(=O)C(=O)O |  | -7.49% (inactive)
9 | O=C(c1cc(O)c(O)c([N+](=O)[O-])c1)c1ccccc1F | 56.2 µM (active) | 
10 | COc1cc(SC)ccc1C(=O)N1CCC(Cc2ccccc2)CC1 |  | -11.8% (inactive)
11 | C=C/C(C)=C/[C@@]1(C)SC(=O)C(C)=C1O |  | -2.03% (inactive)
12 | CCNc1nc2c(ncn2[C@H]2C[C@H](O)[C@@H](CO)O2)c(=O)[nH]1 |  | -24% (inactive)
13 | Brc1cc2c(cc1[C@H]1Nc3ccccc3[C@H]3C=CC[C@H]31)OCO2 |  | -3.24% (inactive)
14 | CCCCCCCC/C=C\CCCCCCCC(=O)NCCO |  | -27% (inactive)
15 | COCCOc1cc2ncnc(Cl)c2cc1OCCOC |  | -15.8% (inactive)
16 | COc1ccc(/C=C/c2nc(NCCCN(C)C)c3ccccc3n2)cc1 | 50.1 µM (active) | 
17 | CC[C@@H](C)[C@H]1O[C@]2(CC[C@@H]1C)C[C@@H]1C[C@@H](C/C=C(\C)[C@@H](O[C@H]3C[C@H](OC)[C@@H](O[C@H]4C[C@H](OC)[C@@H](O)[C@H](C)O4)[C@H](C)O3)[C@@H](C)/C=C/C=C3\CO[C@@H]4[C@H](O)C(C)=C[C@@H](C(=O)O1)[C@]34O)O2 |  | 4.08% (inactive)

Row | SMILES | Potency | activity change, negative = inhibition
18 | NO |  | -27.7% (inactive)
19 | C[C@@H](CN1CCC(Cc2ccccc2)CC1)[C@@H](O)c1ccc(O)cc1 |  | -10.6% (inactive)
20 | NCCCS(=O)(=O)O |  | -19.2% (inactive)
21 | OC[C@H]1O[C@@H](n2cnc3c(NC4CCCCC4)ncnc32)[C@H](O)[C@@H]1O |  | -7.61% (inactive)
22 | CC(=O)SCC[N+](C)(C)C |  | 145% (inactive)
23 | O=C1NCc2c1c1c3ccccc3[nH]c1c1[nH]c3ccccc3c21 | 79.4 µM (active) | 
24 | NC(CCCP(=O)(O)O)C(=O)O (stereo not given) |  | -8.34% (inactive)
25 | CCOC(=O)N1CCN(/[N+]([O-])=N/Oc2ccc([N+](=O)[O-])cc2[N+](=O)[O-])CC1 | 28.2 µM (active) | 
26 | Oc1cc2c(cc1O)CN(C(=S)NCCc1ccc(Cl)cc1)CCC2 | 20 µM (active) | 
27 | O=C(NOCC1CC1)c1cc(Br)c(F)c(F)c1Nc1ccc(I)cc1Cl |  | -14.2% (inactive)
28 | O=C(Nc1cccc(C(=O)Nc2ccc(S(=O)(=O)O)c3cc(S(=O)(=O)O)cc(S(=O)(=O)O)c23)c1)Nc1cccc(C(=O)Nc2ccc(S(=O)(=O)O)c3cc(S(=O)(=O)O)cc(S(=O)(=O)O)c23)c1 |  | -18.6% (inactive)
29 | CCOC(=O)C1=C(C)NC(C)=C(C(=O)OCC)C1c1c(F)c(F)c(F)c(F)c1F | 79.4 µM (active) | 
30 | CCNC(=O)[C@H]1O[C@@H](n2cnc3c(N)nc(NCCc4ccc(CCC(=O)O)cc4)nc32)[C@H](O)C1O (stereo not given in full) |  | -27% (inactive)
31 | COC1=C(OC)C(=O)c2ccccc2C1=O |  | -20.1% (inactive)
32 | CCC(CO)Nc1nc(NCc2ccccc2)c2ncn(C(C)C)c2n1 (stereo not given) |  | -14.4% (inactive)
33 | NS(=O)(=O)c1ccc(-n2nc(C(F)(F)F)cc2-c2ccc(Cl)cc2)cc1 |  | 18.5% (inactive)
34 | O=C1C(SCCO)=C(SCCO)C(=O)c2ccccc21 |  | 217% (inactive)

Target: Furin (Homo sapiens) (UniProt P09958)
Test: Furin counterscreen qHTS for Zika virus inhibitors (AID 1347149);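 on activity change, negative = inhibition: purified recombinant full-length human furin enzyme at 5 nM; fluorescence gain from furin cutting a BOC-RVRR-AMC peptide substrate over 15 min; top concentration of the series differs between compounds; plate controls were no-inhibitor control for no effect and no-enzyme control for full effect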
Conditions: furin enzymatic counterscreen, fluorogenic substrate; series mostly up to 57.5 µM; activity change, negative = inhibition: at the top concentration
Outline: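 Counterscreen measures cleavage of 2 microM BOC-RVRR-AMC, below its ~15 microM Km, by 5 nM full-length human furin at pH 7.0 after a 15-min compound preincubation. Inhibition derives from the 15-min fluorescence increase at 37C.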

Furin (Homo sapiens), sequence (P09958 whole entry, looked up): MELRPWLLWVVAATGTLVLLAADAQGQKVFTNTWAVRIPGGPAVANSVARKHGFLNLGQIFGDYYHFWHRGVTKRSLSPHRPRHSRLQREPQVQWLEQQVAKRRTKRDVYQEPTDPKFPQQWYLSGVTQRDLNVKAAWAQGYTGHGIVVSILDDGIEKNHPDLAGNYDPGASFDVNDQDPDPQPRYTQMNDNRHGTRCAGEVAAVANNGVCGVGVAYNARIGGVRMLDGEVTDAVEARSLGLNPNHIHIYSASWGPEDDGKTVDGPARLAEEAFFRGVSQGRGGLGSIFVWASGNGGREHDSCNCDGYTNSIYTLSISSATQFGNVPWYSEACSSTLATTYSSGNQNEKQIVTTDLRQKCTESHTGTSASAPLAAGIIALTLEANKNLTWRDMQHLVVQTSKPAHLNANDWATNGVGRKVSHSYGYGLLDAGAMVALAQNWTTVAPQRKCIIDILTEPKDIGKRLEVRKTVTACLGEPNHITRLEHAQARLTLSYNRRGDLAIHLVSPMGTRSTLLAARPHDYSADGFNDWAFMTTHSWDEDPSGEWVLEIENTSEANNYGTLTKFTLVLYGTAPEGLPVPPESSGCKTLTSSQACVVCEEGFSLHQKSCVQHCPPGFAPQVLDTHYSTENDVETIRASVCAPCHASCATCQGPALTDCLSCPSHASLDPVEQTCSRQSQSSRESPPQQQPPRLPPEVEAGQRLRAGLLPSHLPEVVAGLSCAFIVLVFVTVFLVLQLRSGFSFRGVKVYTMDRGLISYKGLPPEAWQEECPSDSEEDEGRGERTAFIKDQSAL

Row | SMILES | activity change, negative = inhibition | Potency
35 | NC(=O)C(=O)O | -2.78% (inactive) | 
36 | O=C(c1cc(O)c(O)c([N+](=O)[O-])c1)c1ccccc1F | -10.1% (inactive) | 
37 | CC[C@@H](C)[C@H]1O[C@]2(CC[C@H]1C)C[C@@H]1C[C@@H](CC=C(C)[C@@H](O[C@H]3C[C@H](OC)[C@@H](O[C@H]4C[C@H](OC)[C@@H](O)[C@H](C)O4)[C@H](C)O3)[C@@H](C)C=CC=C3CO[C@@H]4[C@H](O)C(C)=C[C@@H](C(=O)O1)[C@]34O)O2 | -1.64% (inactive) | 
38 | COc1ccc(/C=C/c2nc(NCCCN(C)C)c3ccccc3n2)cc1 |  | 24.1 µM (active)
39 | C=C[C@@H]1CN2CC[C@@H]1C[C@H]2[C@H](O)c1ccnc2ccc(OC)cc12 |  | 24.1 µM (active)
40 | CN1CCN(c2cc3c(nn2)Oc2ccccc2N3C)CC1 |  | 11.8 µM (active)
41 | Oc1cc2c(cc1O)CN(C(=S)NCCc1ccc(Cl)cc1)CCC2 | 2.48% (inactive) | 
42 | O=C(NOCC1CC1)c1cc(Br)c(F)c(F)c1Nc1ccc(I)cc1Cl | 28.3% (inactive) | 
43 | COc1ccc(Br)cc1S(=O)(=O)NC(=O)/C=C/c1ccccc1Cc1ccc2ccccc2c1 |  | 27 µM (active)
44 | COC(=O)C1=C(C)NC(C)=C(C(=O)OC)C1c1cccc(NC(=O)NCCCN2CCC(c3cccc(OC)c3)CC2)c1 |  | 30.3 µM (active)
45 | Cc1ccccc1CNc1ncnc2c1ncn2C1OC(CO)C(O)C1O (stereo not given) | 2.45% (inactive) | 
